Hits are enriched below; roughly 6.7% of the tested compounds scored in any of these assays.
Pf Dd2 inh – blocks growth of Plasmodium falciparum Dd2 parasites; 2.3% of 94,000 active; activity change, % at 10 µM; P. falciparum Dd2 growth, SYBR Green, 72 h; stronger effect = lower value; in the data active means activity change below about -80%; inconclusive means no clear call, values can overlap the other calls
C diff growth – C. difficile growth inhibition; Clostridium difficile clinical isolate growth, OD600, 24 h; stronger effect = lower value; growth activity, negative = inhibition, % at 16 µg/mL (by protocol); 0.25% of 86,000 active; AID 1259249;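 active means mean growth activity at or below -80% and every replicate also at or below -80%; inconclusive means mean at or below -80% but some replicate above -80%; inactive means mean growth activity above -80%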
T cruzi growth-1 – inhibitors of T. cruzi proliferation | T. cruzi beta-gal in NIH3T3, GalScreen luminescence, 90 h | inhibition, % at 8.34 µM | 5.9% of 77,000 active;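 active means mean inhibition above about 93%, with at least 55% of replicates each passing it, limit read from the data, passing the limit was not always enough; inconclusive means only one of those two conditions holds; inactive means neither condition holds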
T cruzi growth-2 – inhibitors of T. cruzi proliferation | 72% of 5,600 active | T. cruzi beta-gal in NIH3T3, GalScreen luminescence, 90 h | inhibition, % at 8.35 µM | shares compounds with T cruzi growth-1;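 active means mean replicate inhibition above about 95% and at least 55% of replicates individually reaching it, limit read from the data; inconclusive means only one of the two criteria is met; inactive means neither criterion is met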
T cruzi growth-3 – Trypanosoma cruzi proliferation inhibition. T. cruzi beta-gal in NIH3T3, GalScreen luminescence, 90 h. shares compounds with T cruzi growth-1. inhibition, % at 2.09 µM. 21% of 5,600 active. AID 651740;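 active means mean inhibition above about 95%, with at least 55% of replicates also reaching it, limit read from the data; inconclusive means meets just one of the two conditions; inactive means meets neither condition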
NIH3T3 tox – cytotoxicity in mouse NIH/3T3 fibroblasts; shares compounds with T cruzi growth-1; NIH/3T3 viability, CellTiter-Glo ATP luminescence, 90 h; cytotoxicity (signal decrease), % at 8.35 µM; 14% of 5,600 active; AID 651742;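 active means mean signal decrease across replicates above about 35% based on untreated-well scatter, with enough replicates individually passing, limit read from the data; inconclusive means no rule stated though some were filed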
3T3 cytotox 2 – cytotoxicity in mouse NIH/3T3 fibroblasts; shares compounds with T cruzi growth-1; NIH/3T3 viability, CellTiter-Glo ATP luminescence, 90 h; inhibition, % at 24.9 µM; 56% of 5,600 active; AID 651744;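 active means mean loss of cell viability signal at or above a set limit, and enough replicates individually reaching it; inconclusive means meets only the mean limit or only the replicate share; inactive means meets neither condition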
Of the large screens only hits and unclear results are named; the others gave an inactive call (follow-up assays come after a bar, where shown).

O=C(C[C@@H]1CC[C@H]2[C@@H](COC[C@@H](O)CN2Cc2cccc(C(F)(F)F)c2)O1)NCCc1ccncc1	none
C/C=C/c1ccc2c(c1)[C@H]1[C@H](CCN1S(=O)(=O)c1ccccc1)[C@H](CO)N2	none
O=C(C[C@@H]1C=C[C@H](NC(=O)C2CCC2)[C@@H](CO)O1)NCc1ccccc1Cl	none (no result: T cruzi growth-1)
C[C@@H]1CN([C@@H](C)CO)S(=O)(=O)c2ccc(C3=CCCC3)cc2O[C@@H]1CN(C)C(=O)Nc1ccc2c(c1)OCO2	none
CO[C@H]1CN(C)C(=O)c2ccc(NS(=O)(=O)c3cccc(Cl)c3)cc2OC[C@@H](C)NC[C@@H]1C	T cruzi growth-1 97 (no result: C diff growth) | T cruzi growth-2 inactive | T cruzi growth-3 inactive | NIH3T3 tox inactive | 3T3 cytotox 2 inactive
C[C@H](CO)N1C[C@H](C)[C@@H](CN(C)S(=O)(=O)c2ccc(C(F)(F)F)cc2)OCc2ccccc2-c2ccccc2C1=O	T cruzi growth-1 101.7 | T cruzi growth-2 102.0 | T cruzi growth-3 inactive | NIH3T3 tox inactive | 3T3 cytotox 2 54.0
O=C(c1ccccn1)N1CC[C@H]2[C@H](CO)Nc3ccc(-c4ccccc4)cc3[C@H]21	T cruzi growth-1 99 | T cruzi growth-2 inconclusive | T cruzi growth-3 inactive | NIH3T3 tox inactive | 3T3 cytotox 2 inactive
O=C(C[C@H]1CC[C@@H]2[C@H](COC[C@H](O)CN2S(=O)(=O)c2ccc(Cl)cc2)O1)NCCN1CCCC1	none
CC(C)NC(=O)Nc1ccc2c(c1)C(=O)N([C@H](C)CO)C[C@H](C)[C@H](CN(C)Cc1ccc(C(=O)Nc3ccccc3N)cc1)OCCCC[C@@H](C)O2	Pf Dd2 inh inconclusive (no result: T cruzi growth-1)
O=S(=O)(c1ccccc1)N1CCCCN2[C@H](CO)[C@H](c3ccc(C#Cc4ccccn4)cc3)[C@H]2C1	none
CCC(=O)Nc1ccc2c(c1)OC[C@@H](C)N(C(=O)CN(C)C)C[C@@H](C)[C@@H](OC)CN(C)C2=O	none (no result: C diff growth)
Cc1ccc(-c2cnc3c(c2)C(=O)N([C@@H](C)CO)C[C@H](C)[C@@H](CN(C)Cc2ccccc2F)O3)cc1	T cruzi growth-1 115 | T cruzi growth-2 inactive | T cruzi growth-3 inactive | NIH3T3 tox inactive | 3T3 cytotox 2 inactive
CN1C(=O)c2cc(NC(=O)c3ccc(F)c(F)c3)ccc2OC[C@@H]2O[C@H](CC(=O)N[C@@H]3CCN(Cc4ccccc4)C3)CC[C@@H]21	T cruzi growth-1 108 (no result: Pf Dd2 inh) | T cruzi growth-2 inconclusive | T cruzi growth-3 inactive | NIH3T3 tox inactive | 3T3 cytotox 2 54
CC(C)NC(=O)Nc1ccc2c(c1)C(=O)N([C@H](C)CO)C[C@@H](C)[C@@H](CN(C)Cc1ccc3c(c1)OCO3)OCCCC[C@H](C)O2	none
CNC[C@@H]1OCCCC[C@H](C)Oc2ccc(NS(=O)(=O)c3c(C)noc3C)cc2C(=O)N([C@@H](C)CO)C[C@H]1C	none
C[C@@H]1CCCCO[C@@H](CN(C)S(=O)(=O)c2ccc(F)cc2)[C@H](C)CN([C@@H](C)CO)C(=O)c2cc(NC(=O)Nc3ccc(C(F)(F)F)cc3)ccc2O1	T cruzi growth-1 100 (no result: C diff growth) | T cruzi growth-2 109 | T cruzi growth-3 114 | NIH3T3 tox inactive | 3T3 cytotox 2 inactive
CCC(=O)N1CC[C@@H]2[C@@H](CO)Nc3ccc(-c4cccc(C#N)c4)cc3[C@@H]21	none
C[C@@H]1CN([C@@H](C)CO)S(=O)(=O)c2ccc(C#CCN(C)C)cc2O[C@H]1CN(C)Cc1ccncc1	T cruzi growth-1 107 | T cruzi growth-2 108 | T cruzi growth-3 inconclusive | NIH3T3 tox inactive | 3T3 cytotox 2 46
Cc1ccc(-c2ccc3c(c2)O[C@H](CN(C)C(=O)NC(C)C)[C@@H](C)CN([C@@H](C)CO)S3(=O)=O)cc1	none
Cc1ccc(S(=O)(=O)N(C)C[C@@H]2OCCCC[C@@H](C)Oc3ccc(NC(=O)C4CCCCC4)cc3C(=O)N([C@@H](C)CO)C[C@H]2C)cc1	none (no result: C diff growth)
C/C=C/c1ccc([C@H]2[C@@H](CO)N(C(=O)NC3CCCC3)[C@H]2C#N)cc1	none
Cn1cnc(S(=O)(=O)N2CC[C@@H]3[C@H]2c2cc(-c4ccc(F)cc4)ccc2N[C@@H]3CO)c1	none
C[C@@H]1CCCCO[C@@H](CN(C)C(=O)NC2CCCCC2)[C@@H](C)CN([C@H](C)CO)C(=O)c2cc(NC(=O)Nc3ccc(C(F)(F)F)cc3)ccc2O1	none
C[C@H](CO)N1C[C@H](C)[C@H](CN(C)S(=O)(=O)c2ccccc2)Oc2ccc(NC(=O)CCC(F)(F)F)cc2C1=O	none
COc1cccc(C#Cc2ccc([C@H]3[C@@H](CO)N(C(=O)C4CC4)[C@H]3C#N)cc2)c1	T cruzi growth-1 98 | T cruzi growth-2 103 | T cruzi growth-3 113 | NIH3T3 tox inactive | 3T3 cytotox 2 inactive
CC(C)CC#Cc1cnc2c(c1)C(=O)N([C@@H](C)CO)C[C@@H](C)[C@H](CN(C)C(=O)CN1CCOCC1)O2	none
